Compound activity from PubChem.
Only some compounds are listed: those with a hit (about 1.6% of all), similar ones and a draw of the others.
KCNQ2 block: blocks the rat KCNQ2 potassium channel. 310,000 compounds, 1.1% hits. B-score at 10 µM. O88943. CHO-K1 KCNQ2, FluxOR thallium flux, 20 min; stronger effect = lower value. AID 2156;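 active means fluorescence ratio B-score at most minus 3 library SDs, with starting brightness B-score within 2 library SDs, cut at about -5.5 in these data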
KCNQ2 enhance: potentiators of rat KCNQ2 potassium channel. O88943. CHO-K1 KCNQ2, FluxOR thallium flux fluorescence; stronger effect = higher value. B-score at 10 µM. 310,000 compounds, 0.54% hits. AID 2239;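 active means fluorescence ratio B-score at least 3 SD of library B-scores, with initial fluorescence B-score within 3 of them, cut at about 5.3 in these data; same plate scores as AID 2156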;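 further: B-score of peak minus minimum over baseline fluorescence ratio after K+ and Tl+ stimulus; positive B-score means potentiation of KCNQ2 with more thallium influx and brighter signal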
Kir21 confirm: confirmation of mouse Kir2.1 potassium channel inhibitors. shares compounds with KCNQ2 enhance. Kir2.1-expressing cells, FluxOR thallium flux fluorescence; stronger effect = lower value. 2,300 compounds, 41% hits. AID 2032. Tl flux remaining, % of negative control (stronger effect = lower value), % at 10 µM;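 active means Primary-screen hit whose thallium flux fell at least 3 control SD below untreated wells in both duplicates, with normal baseline fluorescence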;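 further: 0% = blank wells without stimulus and 100% = stimulated no-compound controls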
HEK293 Tl flux: parental HEK293 activity in Kir2.1 inhibitor counter-screen. shares compounds with KCNQ2 enhance. parental HEK293 cells, FluxOR thallium flux fluorescence; 0% = unstimulated blank wells. FluxOR signal as % of negative control (100 = no effect), % at 10 µM. 2,300 compounds, 19% hits. AID 2105;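 active means dye signal at least 3 control SD above or below untreated wells in both duplicates, raw fluorescence within 3, either direction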;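 further: percent is based on the flux ratio of peak minus minimum fluorescence over baseline F0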
CHO-K1 Tl ctr: parental CHO-K1 activity in KCNQ2 potentiator counter-screen | parental CHO-K1 cells, FluxOR thallium flux fluorescence; zero = vehicle mean+3SD, 100% = vehicle-minus-blank window | 1,200 compounds, 43% hits | AID 2282 | shares compounds with KCNQ2 enhance | activity increase over 3SD of controls, % at 10 µM;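 active means signal rise of at least 3 SD above the untreated control mean, in both duplicate wells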;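 further: counter screen of KCNQ2 potentiator hits so any rise reflects channel-independent effects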
KCNQ1 pot spec: selectivity of KCNQ2 potentiators: effect on human KCNQ1 | 1,200 compounds, 28% hits | shares compounds with KCNQ2 enhance | CHO KCNQ1 stable, FluxOR thallium flux fluorescence; beyond 3SD, as % of vehicle-control signal | activation over 3SD threshold, % at 10 µM;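 active means fluorescence ratio rise of at least 3 SD of vehicle wells above their mean, in both replicate wells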;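 further: 0% = vehicle mean plus 3 SD and 100% = vehicle minus unstimulated blank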
Target sequence (P51787 whole entry, looked up): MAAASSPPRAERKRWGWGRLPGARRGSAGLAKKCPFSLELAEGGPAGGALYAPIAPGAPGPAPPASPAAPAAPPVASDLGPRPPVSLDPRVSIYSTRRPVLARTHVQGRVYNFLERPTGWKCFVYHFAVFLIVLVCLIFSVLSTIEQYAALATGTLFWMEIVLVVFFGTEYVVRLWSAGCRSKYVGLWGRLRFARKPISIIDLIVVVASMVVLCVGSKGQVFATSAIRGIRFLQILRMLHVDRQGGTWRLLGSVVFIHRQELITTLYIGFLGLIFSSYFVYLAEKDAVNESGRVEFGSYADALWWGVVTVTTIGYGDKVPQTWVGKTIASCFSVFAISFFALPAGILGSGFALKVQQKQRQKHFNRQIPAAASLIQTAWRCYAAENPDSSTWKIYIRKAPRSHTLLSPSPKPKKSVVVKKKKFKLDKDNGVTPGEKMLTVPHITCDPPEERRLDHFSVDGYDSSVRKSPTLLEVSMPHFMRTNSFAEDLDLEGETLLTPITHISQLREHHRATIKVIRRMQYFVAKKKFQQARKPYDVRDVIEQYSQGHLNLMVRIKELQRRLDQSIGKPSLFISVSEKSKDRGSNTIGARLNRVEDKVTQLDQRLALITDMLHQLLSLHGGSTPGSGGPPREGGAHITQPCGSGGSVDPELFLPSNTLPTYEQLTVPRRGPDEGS
KCNQ2 pot conf: rat KCNQ2 channel potentiator confirmation; 1,200 compounds, 68% hits; shares compounds with KCNQ2 enhance; potentiation, less the hit threshold, % at 10 µM; CHO-KCNQ2 cells, FluxOR thallium flux fluorescence;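 active means fluorescence ratio rising 3 SD or more over the vehicle control mean in both replicates, plus primary screen hit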;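 further: peak minus minimum thallium fluorescence divided by baseline after K/Tl stimulus; 0% = vehicle mean plus 3 SD and 100% = vehicle minus unstimulated blank difference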
Kir21 spec: mouse Kir2.1 off-target activity of KCNQ2 potentiators; shares compounds with KCNQ2 enhance; HEK293 Kir2.1, FluxOR thallium flux fluorescence; activity over 3SD threshold, % at 10 µM; 1,200 compounds, 2% hits;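 active means fluorescence ratio rise of at least 3 SD above the vehicle-control mean, seen in both replicates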;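 further: 0% = vehicle mean plus 3 SD and 100% = vehicle minus no-stimulus blank window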
KCNQ2 W236L MoA: KCNQ2 potentiators acting on retigabine-insensitive rat KCNQ2 W236L mutant; shares compounds with KCNQ2 enhance; CHO KCNQ2-W236L, automated patch clamp current; current increase over 3SD of negative controls (%), stronger effect = higher value, % at 25 µM; 940 compounds, 10% hits; AID 2558;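 active means current increase at least 3 SD of the untreated controls above them in both duplicate recordings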
The depositor's hits bear a star; i = inactive; x = no result given.

SMILES | KCNQ2 block | KCNQ2 enhance | Kir21 confirm | HEK293 Tl flux | others
O=[N+]([O-])c1ccc(Nc2ccc(Cl)cc2)nc1 | i | 13.6* | i | i | CHO-K1 Tl ctr=-0.8;KCNQ1 pot spec=-21.2;KCNQ2 pot conf=18.5*;Kir21 spec=-23.1;KCNQ2 W236L MoA=i
S=c1nc[nH]c2c1sc1nc(N3CCOCC3)c3c(c12)CCCC3 | i | 12* | i | 270.0%* | CHO-K1 Tl ctr=35.8*;KCNQ1 pot spec=-18.9;KCNQ2 pot conf=60.2*;Kir21 spec=-10.3;KCNQ2 W236L MoA=i
N/C(=N\OC(=O)CCC1CCCC1)c1ccc([N+](=O)[O-])cc1 | i | 0.44 | x | x
c1ccc(-c2n[nH]c(-c3ccccn3)n2)cc1 | i | 13.8* | i | i | CHO-K1 Tl ctr=-9.5;KCNQ1 pot spec=-14.8;KCNQ2 pot conf=48.1*;Kir21 spec=-20.9;KCNQ2 W236L MoA=i
CC(NC(=O)c1ccc(F)cc1Cl)C1CC2CCC1C2 (stereo not given) | i | x | x | x
CCCC1/C(=N/O)CC(c2ccccc2)NC1c1ccccc1 (stereo not given) | i | x | x | x
CCn1c(CNc2ccc(C)cc2)nnc1SCC(=O)NCc1ccccc1 | i | x | x | x
CN(C)CCN(C(=O)c1ccc2c(c1)OCCO2)c1nc2cc3c(cc2s1)OCO3 | i | x | x | x
Cc1ccc(NC(=O)CSCC(=O)N(C)CC(=O)Nc2cccc3ccccc23)cc1 | i | x | x | x
O=c1c2ccccc2nc(-c2cccc(Cl)c2)n1O | i | 8.71* | i | i | CHO-K1 Tl ctr=74.0*;KCNQ1 pot spec=-21.8;KCNQ2 pot conf=45.5*;Kir21 spec=-25.5;KCNQ2 W236L MoA=i
COc1ccc(N(CC(=O)NC2CCCCCC2)S(=O)(=O)c2ccccc2)cc1Cl | i | x | x | x
C#CCOc1ccccc1/C=N/NC(=O)c1ccccc1OCc1ccccc1 | i | x | x | x
OC(CNCc1ccccn1)c1ccccc1 (stereo not given) | i | 0.24 | x | x
Cc1ccccc1C(=O)N1CCN(C(c2ccccc2)c2ccccc2)CC1 | i | x | x | x
CCc1cc2c(Nc3ccc(O)cc3)nc(C)nc2s1 | i | x | x | x
COC(=O)c1cc(-c2ccc(Br)cc2)on1 | i | 0.65 | x | x
Cc1ccc(OCC(O)CN2CCc3ccccc3C2)c(C)c1 (stereo not given) | i | x | 28.5%* | i
Cc1sc2ncn(CC(=O)N3CCN(c4ccc(F)cc4)CC3)c(=O)c2c1S(=O)(=O)N1CCOCC1 | i | 0.01 | x | x
C/C(=N\NC(=O)c1cc(-c2ccncc2)nc2ccccc12)c1ccc(OC(F)F)cc1 | i | x | x | x
Cc1cc(C(=O)CCC(=O)N2CCN(S(=O)(=O)c3ccccc3)CC2)c(C)s1 | i | 6.23* | i | i | CHO-K1 Tl ctr=-13.5;KCNQ1 pot spec=-13.8;KCNQ2 pot conf=11.3*;Kir21 spec=-32.3;KCNQ2 W236L MoA=i
Cc1ccc(NC(=O)CSCC(=O)Nc2ccccc2N2CCCC2)cc1 | i | 1.39 | 74.5%* | 74.0%*
O=C(Nc1csnn1)c1csnn1 | i | x | x | x
Cc1ccc(-n2cc(CN3CCC(O)(c4ccccn4)CC3)c(-c3ccc(F)cc3)n2)cc1 | i | x | x | x
Cn1c(=O)c(C(=O)Nc2ccccc2S(N)(=O)=O)c(O)c2ccccc21 | i | 5.95* | i | i | CHO-K1 Tl ctr=-18.7;KCNQ1 pot spec=-11.2;KCNQ2 pot conf=-4.0;Kir21 spec=-34.7
CC(C)COc1cccc(C(=O)Nc2ccc(N3CCOCC3)cc2N2CCOCC2)c1 | i | x | x | x
SMILES | KCNQ2 block | KCNQ2 enhance | Kir21 confirm | HEK293 Tl flux | others
Cn1c(=S)[nH]c2scc(-c3cccs3)c2c1=O | i | 18.8* | i | 465.0%* | CHO-K1 Tl ctr=119.0*;KCNQ1 pot spec=-11.5;KCNQ2 pot conf=88.0*;Kir21 spec=-1.9;KCNQ2 W236L MoA=i
NS(=O)(=O)c1cccc(NC(=O)C(Cc2ccccc2)NC(=O)c2ccccc2)c1 (stereo not given) | i | x | x | x
O=C(CCS(=O)(=O)c1ccccc1)Nc1ccc(Cl)cn1 | i | 1.2 | x | x
COCCN(C(=O)COC(=O)CCOc1cccc(C)c1)c1c(N)n(Cc2ccccc2)c(=O)[nH]c1=O | i | 0.8 | x | x
N#C/C(=C\c1cccc(Oc2ccccc2)c1)C(=O)N1CCOCC1 | -6.37* | -6.37 | 35.5%* | i
COc1ccccc1N1CCN(CC(=O)Nc2c(C)n(C)n(-c3ccccc3)c2=O)CC1 | i | 1.23 | x | x
COc1ccc(CNC(=O)c2csc(Cc3ccc(OC)cc3)n2)cc1 | i | x | 52.0%* | i
COC(=O)c1ccc(C(NC(=O)c2cccnc2)NC(=O)c2cccnc2)cc1 | i | 0.54 | x | x
O=C1c2ccccc2NC(c2ccc(Br)s2)N1O (stereo not given) | i | 7.79* | i | 287.5%* | CHO-K1 Tl ctr=1.4*;KCNQ1 pot spec=26.9*;KCNQ2 pot conf=21.7*;Kir21 spec=-37.6;KCNQ2 W236L MoA=i
CC(C)C(=O)NC(=S)Nc1ccc(S(=O)(=O)NC2CCCCC2)cc1 | i | x | x | x
CCOCCCNC(=O)c1cc2c(s1)-c1ccccc1SC2 | i | 0.75 | x | x
CCOC(=O)c1cc(C)sc1N1C(=O)C2C3C=CC(C3)C2C1=O (stereo not given) | i | 0.28 | x | x
CC(C)C[C@@H](C(=O)N[C@@H](C(=O)O)c1ccccc1)N1C(=O)N2CCc3c([nH]c4ccccc34)[C@@]2(C)C1=O | i | x | x | x
COc1cccc(CNC(=O)CCC2CCCN(C(=O)c3ccoc3)C2)c1 (stereo not given) | i | 0.47 | x | x
Cc1ccc(CNC(=O)c2cc(=O)c3ccccc3o2)cc1 | i | 0.3 | x | x
CC(=O)N1c2ccc(S(=O)(=O)N(C)CC(=O)NCc3ccc(C)cc3)cc2CC1C (stereo not given) | i | x | x | x
C=CCn1cccc(C(=O)Nc2ccc(OCC)cc2)c1=O | i | 1.27 | x | x
COc1ccc(OCCNC2CCCC2)cc1 | i | 1.11 | x | x
NC(=O)c1cc(S(=O)(=O)NCc2cccs2)cs1 | i | 0.14 | x | x
COC(=O)c1ccc(C(=O)OC)c(NC(=O)COC(=O)C2CCCCC2)c1 | i | 0.28 | x | x
N#C/C(=N\Nc1ccc(Cl)c(Cl)c1)C(=O)C1CC1 | i | 6.61* | i | i | CHO-K1 Tl ctr=12.7*;KCNQ1 pot spec=-11.2;KCNQ2 pot conf=-0.8;Kir21 spec=-34.1;KCNQ2 W236L MoA=i
CCOC(=O)C1=C(N)Oc2ccc3ccccc3c2C1c1ccc(O)c(OC)c1 (stereo not given) | i | x | x | x
O=[N+]([O-])c1ccc(-c2nnc(-c3ccccc3)c(N3CCOCC3)n2)cc1 | i | x | x | x
